From the supplement of paper PMC11417369
± gives the standard deviation of the averaged measurements. In all, about 25,000 sequences were measured (“ln(normalized median fluorescence intensity)”: median about 8.6, highest 2% from about 10 on). This is one part of a sample in which the highest values are shown more often than they occur.

The sequences below were run on PfAP2-EXP AP2 domain (GST-tagged) (assay: gcPBM binding intensity (ln(normalized median fluorescence intensity)); higher = stronger DNA binding).
Method in brief: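 An Agilent 4 × 180k array of primer-extended double-stranded 36-bp intergenic genomic probes, with negative controls, was incubated for 1 h with GST-tagged P. falciparum DNA-binding domains expressed in E. coli. Alexa488 anti-GST antibody detected bound protein, scanned at 488 nm. Binding intensity is the highest Masliner-normalised natural-log median intensity across replicate spots of either probe orientation.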
For “TTAAAAGAAAATAGGTGTACACATAATATATACATA [XGTACX_site7697]”, the “gcPBM binding intensity (ln)” value was 8.92 ± 0.057. In the case of “TATAAAAATATATTTACACACTATATATATCGAAAG [CACACA_site1700]”, the “gcPBM binding intensity (ln)” value is reported as 8.52 ± 0.38. For “TGAATAATATACATACGTACATACATATATATAATA [XGTACX_site1302]”, the “gcPBM binding intensity (ln)” value was 8.32 ± 0.3. With “AAATATTAAATGGAAAACAAATATATATATCTTAAT [XGTACX_negctrl_site383]” the “gcPBM binding intensity (ln)” value was 8.56 ± 0.38. In the case of “AAATAAAATACAATATGATAAAATGTTATCATATAT [CACACA_negctrl_site538]”, the “gcPBM binding intensity (ln)” value is reported as 8.35 ± 0.38. With “TATTTTAAAAAAAAAAGTACACATAATATATATAAC [XGTACX_site5416]” the “gcPBM binding intensity (ln)” value was 8.64 ± 0.26. With “TTACGATCATCAATATGTACATATATATATATATAT [XGTACX_site4301]” the “gcPBM binding intensity (ln)” value was 10.2 ± 0.3. “TATATATATATATATGTACACACATCAATCATATTA [CACACA_site8594]” was tested, and the “gcPBM binding intensity (ln)” value was 10.1 ± 0.36. In the case of “AGGATACACGGACACACACACATATATATATATATA [CACACA_site4654]”, the “gcPBM binding intensity (ln)” value is reported as 10.2 ± 0.28. With “TTATTATATAAAATAAATAACAAAAAAAATAAAATA [GTGCAC_negctrl_site548]” the “gcPBM binding intensity (ln)” value was 8.45 ± 0.43. With “ATAAAAAATTTAAGTATTTTTTACAAACCTATAAAT [GTGCAC_negctrl_site51]” the “gcPBM binding intensity (ln)” value was 8.18 ± 0.38. For “CATACATACAGACACACACACATATATATATATATA [CACACA_site2920]”, the “gcPBM binding intensity (ln)” value was 10.1 ± 0.35. With “TTATATAACACGGGGAGGACACAAGAAATAAAGAGC [XGTACX_site2148]” the “gcPBM binding intensity (ln)” value was 9.13 ± 0.29. With “TATTTATTGTGATACTACTATTATTTTATGATTAAA [CACACA_negctrl_site284]” the “gcPBM binding intensity (ln)” value was 8.44 ± 0.42. For “TGCTTATCCATTTCTACACACAAAAAAAAAAAAAAA [CACACA_site37]”, the “gcPBM binding intensity (ln)” value was 8.28 ± 0.28. “ATATATATATATATATGTACATAAACATATATATAT [XGTACX_site1064]” was tested, and the “gcPBM binding intensity (ln)” value was 10.2 ± 0.21. “TATATATATATATATACATGCATATATATAATATAT [TGCATGCA_site763]” was tested, and the “gcPBM binding intensity (ln)” value was 10.1 ± 0.52. With “TATATATGTTAAAACGTGCACATATATATATATATA [GTGCAC_site9589]” the “gcPBM binding intensity (ln)” value was 10.2 ± 0.21. In the case of “AAAATATTTATTTTTTGTACACATAAAAACGCACTT [XGTACX_site4132]”, the “gcPBM binding intensity (ln)” value is reported as 8.62 ± 0.11. For “ATACATATACACATATGTACATATGAAAAGAAAAAT [XGTACX_site6445]”, the “gcPBM binding intensity (ln)” value was 8.94 ± 0.45. In the case of “AATATAAAATCAAGAAATTAAAAAAAAACAGAAAAC [CACACA_negctrl_site1004]”, the “gcPBM binding intensity (ln)” value is reported as 8.93 ± 0.49. “GCACAACATATATTATCACACACATATATATATATA [CACACA_site8619]” was tested, and the “gcPBM binding intensity (ln)” value was 10.3 ± 0.18. In the case of “AAAATATATATAAATGCATGCATAATGAAATATATA [TGCATGCA_site39]”, the “gcPBM binding intensity (ln)” value is reported as 9.95 ± 0.21. “TGTTGTAAATATGTTTGTACATAAATATATTATTTA [XGTACX_site5442]” was tested, and the “gcPBM binding intensity (ln)” value was 8.38 ± 0.35. With “TTGAATAAATTGGAATAAATATAATAAAATAAGGAA [XGTACX_negctrl_site302]” the “gcPBM binding intensity (ln)” value was 8.62 ± 0.38. In the case of “ATATATATTATAAAATGTACAAATGTTATATAAAAT [XGTACX_site4750]”, the “gcPBM binding intensity (ln)” value is reported as 8.85 ± 0.45. In the case of “CACAAGAAAATTCACACACACACATATATATATATA [CACACA_site3880]”, the “gcPBM binding intensity (ln)” value is reported as 10.1 ± 0.27. In the case of “TTGTAATATCTTGTCACACATATATATATATATATA [CACACA_site4937]”, the “gcPBM binding intensity (ln)” value is reported as 10.2 ± 0.57. In the case of “CATTATTATTAACATACACACGTGTTATATACCCCC [CACACA_site9365]”, the “gcPBM binding intensity (ln)” value is reported as 10.2 ± 0.41. With ACGGAAAAAGAAAAGGTGCATATGGACACAATATAT the “gcPBM binding intensity (ln)” value was 9.35 ± 0.17. For “AAAAAAAAAAAAAAATATAAATATATATATATATAT [GTGCAC_negctrl_site28]”, the “gcPBM binding intensity (ln)” value was 10 ± 0.28. For “CATATTTTTTCTTAAACACACACATATATATATATA [CACACA_site8920]”, the “gcPBM binding intensity (ln)” value was 10.1 ± 0.41. With “AATATTATATATATGGGTACTAATTCCTTTAATTTC [XGTACX_site102]” the “gcPBM binding intensity (ln)” value was 8.15 ± 0.3. For “AAACAGAAGACATATACACACATACAAAAAAGTGCA [CACACA_site4699]”, the “gcPBM binding intensity (ln)” value was 8.81 ± 0.33. “TACAATTGTAAAGGCGCACACATATATATATATATA [CACACA_site1392]” was tested, and the “gcPBM binding intensity (ln)” value was 10.3 ± 0.59. “AATACAATATAAAGGTGTACATATATATATATATAT [XGTACX_site68]” was tested, and the “gcPBM binding intensity (ln)” value was 10.1 ± 0.48. For “ATATATTTTTACCATACACACATATAACAAATATAT [CACACA_site7706]”, the “gcPBM binding intensity (ln)” value was 8.75 ± 0.44. With “TCCCATAATATTAGTAGTACTATTAATATTTTCAGG [XGTACX_site4925]” the “gcPBM binding intensity (ln)” value was 8.33 ± 0.42. In the case of “CAAAATTGACATGACGCACACAAGTGTAGATATTTT [CACACA_site1250]”, the “gcPBM binding intensity (ln)” value is reported as 8.57 ± 0.4. For “TATAAACATAAATATACACACAAACATATATGTATT [CACACA_site8324]”, the “gcPBM binding intensity (ln)” value was 8.51 ± 0.42. With “TTAATTTACATGAACTGTACATAACATTTTTTTAAA [XGTACX_site4672]” the “gcPBM binding intensity (ln)” value was 8.38 ± 0.38. “ATGGGAATATAATTATGTACATATAAAAATTATAAA [XGTACX_site5336]” was tested, and the “gcPBM binding intensity (ln)” value was 8.62 ± 0.34. ATTTATATTAAAAGTGTGCACTTTTTTTTTTTTTTT was tested, and the “gcPBM binding intensity (ln)” value was 8.67 ± 0.042. In the case of “ATATATATATATATATGTACTAAATATTCATCCTTA [XGTACX_site6039]”, the “gcPBM binding intensity (ln)” value is reported as 10.2 ± 0.3. In the case of “TATATATATATATATTGTACTGAACGTTTTTTTTTG [XGTACX_site8060]”, the “gcPBM binding intensity (ln)” value is reported as 10.2 ± 0.39. In the case of “GAGAAATGGGGACACACACACATATTATATATATAT [CACACA_site4943]”, the “gcPBM binding intensity (ln)” value is reported as 9.71 ± 0.2. “TATATATTTATATATGCATGTACATTTTTATTTATT [TGCATGCA_site1048]” was tested, and the “gcPBM binding intensity (ln)” value was 8.82 ± 0.25. For “TTTTCATTCAATTATATTTATATATATATATATATA [GTGCAC_negctrl_site538]”, the “gcPBM binding intensity (ln)” value was 10.2 ± 0.44. For “TATATATATATATATTGTACACATACATGTAGTTTT [XGTACX_site4848]”, the “gcPBM binding intensity (ln)” value was 10.2 ± 0.29. In the case of “ATAAAAAAAAAAAATACACACATATATATATATATA [CACACA_site1709]”, the “gcPBM binding intensity (ln)” value is reported as 10.1 ± 0.26. With “TAATTGTAGACATGCACACACAAATATTATATATGT [CACACA_site845]” the “gcPBM binding intensity (ln)” value was 8.72 ± 0.45. With “TAGCTCGTTCGGAGCACACACATATATATATATATA [CACACA_site1948]” the “gcPBM binding intensity (ln)” value was 10.3 ± 0.28. With “AGAAATAAGAAATATACACACATATAAATATAAATA [CACACA_site7342]” the “gcPBM binding intensity (ln)” value was 8.52 ± 0.55. “AATAAATAAATAAGTACACACATATATATATATATA [CACACA_site284]” was tested, and the “gcPBM binding intensity (ln)” value was 10.2 ± 0.6. For “AGAATAAATAAATATTGTACATATAAAATATATATA [XGTACX_site896]”, the “gcPBM binding intensity (ln)” value was 8.39 ± 0.35. For “GAAATGTGATAATATACACACACGCATATATATATA [CACACA_site4332]”, the “gcPBM binding intensity (ln)” value was 9.86 ± 0.3. In the case of “TATTATATGTATTGCACACCTTCAACAACTACTTCT [CACACA_site655]”, the “gcPBM binding intensity (ln)” value is reported as 9.03 ± 0.14.
